# Assay results reported in PubChem BioAssay (Tox21).
# Results filed as inconclusive are left out. Entries that show only a call come without a potency. A number with no mark means an inactive call. The source made the active and inactive calls. Unless noted, the call rests on the fitted dose curve; in most records, active means well fitted curve in the direction sought with a large enough effect in the repeat runs; inconclusive means weak or mixed curves; inactive means no such curve, though single readings can be large; an effect the other way counts as inactive or inconclusive.
# Assays:
# [1] = qHTS assay to identify aromatase inhibitors - cell viability counter screen (AID 743084);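 further: cells stimulated with testosterone during compound exposure; nearly all actives have a fitted effect of over 55% in size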
# [2] = target: Aryl hydrocarbon receptor (Homo sapiens) (UniProt P35869); experiment: qHTS assay to identify small molecule that activate the aryl hydrocarbon receptor (AhR) signaling pathway (AID 743085); further: nearly all actives have a fitted effect of over 15% in size; further: potency means the concentration at half of the fitted maximal effect;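 on activation: HG2L7.5c1 human HepG2 liver cells with stably integrated DRE-driven firefly reporter; series mostly up to about 70 µM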
# Chain of Aryl hydrocarbon receptor (Homo sapiens) (P35869 whole entry, looked up): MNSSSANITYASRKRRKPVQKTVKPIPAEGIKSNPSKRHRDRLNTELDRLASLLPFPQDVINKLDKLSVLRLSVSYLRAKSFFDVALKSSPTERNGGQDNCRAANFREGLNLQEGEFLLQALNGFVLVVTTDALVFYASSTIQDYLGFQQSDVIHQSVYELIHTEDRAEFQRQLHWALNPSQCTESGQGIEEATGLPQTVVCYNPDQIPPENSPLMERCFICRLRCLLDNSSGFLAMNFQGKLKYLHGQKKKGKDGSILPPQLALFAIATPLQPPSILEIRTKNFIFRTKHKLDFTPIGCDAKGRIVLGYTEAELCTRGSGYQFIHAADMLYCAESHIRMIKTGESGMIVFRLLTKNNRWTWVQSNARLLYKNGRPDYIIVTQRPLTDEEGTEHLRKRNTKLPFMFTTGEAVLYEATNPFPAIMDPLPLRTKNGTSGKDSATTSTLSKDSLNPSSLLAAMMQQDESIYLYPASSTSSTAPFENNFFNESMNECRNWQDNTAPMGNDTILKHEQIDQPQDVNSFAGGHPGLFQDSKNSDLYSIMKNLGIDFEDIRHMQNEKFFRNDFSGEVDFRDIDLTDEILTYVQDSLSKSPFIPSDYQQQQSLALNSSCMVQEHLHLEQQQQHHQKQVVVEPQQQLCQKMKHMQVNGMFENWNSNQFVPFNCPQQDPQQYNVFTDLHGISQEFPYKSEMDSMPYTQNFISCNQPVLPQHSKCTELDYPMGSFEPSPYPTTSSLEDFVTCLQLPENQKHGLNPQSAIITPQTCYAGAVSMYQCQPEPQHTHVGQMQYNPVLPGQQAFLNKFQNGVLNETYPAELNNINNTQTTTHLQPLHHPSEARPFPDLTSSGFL
# In short: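 24 h compound exposure, 37C, HepG2-derived HG2L7.5c1 cells with DRE-responsive luciferase. Readouts: fluorescence viability, then luminescence at room temperature after 30 min.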
# [3] = qHTS assay to identify small molecule that activate the aryl hydrocarbon receptor (AhR) signaling pathway - cell viability counter screen (AID 743086);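 further: HepG2 liver cells carrying the AhR DRE luciferase reporter; series mostly up to about 70 µM; nearly all actives have a fitted effect of over 45% in size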
# In short: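 HepG2-AhR-luc (HG2L7.5c1) cells, 4000/well, treated 24 h at 37 C with compound; viability measured as CellTiter-Fluor fluorescence after 30 min in the same wells as the luciferase read.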
# [4] = target: Peroxisome proliferator-activated receptor gamma (Homo sapiens) (UniProt P37231); experiment: qHTS assay to identify small molecule agonists of the peroxisome proliferator-activated receptor gamma (PPARg) signaling pathway (AID 743094; active means well fitted activation curve with a large enough effect in the signal ratio in the repeat runs, not every such curve was filed as active; the % refers to the signal ratio)
# Chain of Peroxisome proliferator-activated receptor gamma (Homo sapiens) (P37231 whole entry, looked up): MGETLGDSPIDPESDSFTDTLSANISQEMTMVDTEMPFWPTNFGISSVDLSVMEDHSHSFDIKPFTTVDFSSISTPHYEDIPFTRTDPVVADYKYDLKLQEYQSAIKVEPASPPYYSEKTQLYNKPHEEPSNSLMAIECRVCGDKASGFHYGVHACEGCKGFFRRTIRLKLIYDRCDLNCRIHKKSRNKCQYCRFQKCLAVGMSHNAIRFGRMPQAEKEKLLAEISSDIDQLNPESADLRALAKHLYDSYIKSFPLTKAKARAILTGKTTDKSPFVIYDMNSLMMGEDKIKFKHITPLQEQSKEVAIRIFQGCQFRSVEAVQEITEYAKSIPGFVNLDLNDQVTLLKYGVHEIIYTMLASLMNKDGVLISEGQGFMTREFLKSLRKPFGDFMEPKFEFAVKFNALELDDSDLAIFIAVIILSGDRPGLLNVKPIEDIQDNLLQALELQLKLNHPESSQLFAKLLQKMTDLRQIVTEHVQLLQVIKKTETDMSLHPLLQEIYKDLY
# In short: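 Cell-based bla reporter, HEK293H background, PPARg-driven UAS. Pre-incubation 5 h, 37C, 5% CO2. Compound 17 h, 37C. Substrate 1 h RT; fluorescence.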
# [5] = target: Peroxisome proliferator-activated receptor gamma (Homo sapiens) (UniProt P37231); experiment: qHTS assay to identify small molecule antagonists of the peroxisome proliferator-activated receptor gamma (PPARg) signaling pathway (AID 743191; calls by dose curve; further: series mostly up to about 63 µM; nearly all actives have a fitted effect of over 30% in size)
# In short: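 GeneBLAzer PPARg UAS-bla HEK293H cells, 5 h post-plating, exposed to compounds 17 h at 37C. LiveBLAzer B/G FRET substrate added for 1 h at room temperature; beta-lactamase reporter read by fluorescence intensity.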
# [6] = qHTS assay to identify small molecule antagonists of the peroxisome proliferator-activated receptor gamma (PPARg) signaling pathway - cell viability counter screen (AID 743194); further: nearly all actives have a fitted effect of over 55% in size
# In short: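 Cytotoxicity counter screen in PPARg-bla HEK293H cells, same wells as reporter assay. Compounds plus 50 nM rosiglitazone (final) for 17 h at 37 C, then viability read by CellTiter-Glo luminescence.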
# [7] = qHTS assay for small molecule agonists of the antioxidant response element (ARE) signaling pathway (AID 743202; active means well fitted activation curve with a large enough effect in the signal ratio in the repeat runs, not every such curve was filed as active; the % refers to the signal ratio; further: potency means the concentration at half of the fitted maximal effect)
# In short: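 HepG2 ARE-bla cells; 16 h treatment at 37 C; FRET-based beta-lactamase fluorescence read after 2 h substrate incubation at room temperature.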
# [8] = qHTS assay for small molecule agonists of the antioxidant response element (ARE) signaling pathway - cell viability counter screen (AID 743203; calls by dose curve; further: nearly all actives have a fitted effect of over 55% in size)
# In short: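 Measured in the same wells as the beta-lactamase ARE reporter, this read-out is CellTiter-Glo luminescence from HepG2 ARE-bla cells given compounds for 16 hrs.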
# [9] = qHTS assay for small molecule activators of the heat shock response signaling pathway - cell viability counter screen (AID 743209); further: nearly all actives have a fitted effect of over 50% in size
# In short: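 Same-well multiplex: after 2.5 h room-temperature incubation with LiveBLAzer B/G substrate and fluorescence reading, CellTiter-Glo reagent was added to HSE-bla HeLa cells that had received compound for 5 h at 37 C; luminescence read after 30 min.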
# [10] = qHTS assay for small molecule activators of the heat shock response signaling pathway (AID 743210; active means well fitted activation curve with a large enough effect in the signal ratio in the repeat runs, with a control signal flat, not every such curve was filed as active; the % refers to the signal ratio;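 further: HeLa cells with beta-lactamase reporter driven by heat shock elements; series mostly up to about 63 µM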)
# In short: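 Following overnight attachment, HSE-bla HeLa cells received test compounds for 5 h at 37 C; beta-lactamase activity was then detected via FRET substrate fluorescence.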
SMILES,outcome [1],Potency [2],outcome [3],outcome [4],outcome [5],outcome [6],Potency [7],outcome [8],Potency [9],outcome [10],"ratio activity, negative = inhibition [5]","activity change, negative = cytotoxicity [6]",activation [7],"activity change, negative = cytotoxicity [9]",activation [10]
CCN1CCN(C(=O)N[C@@H](C(=O)N[C@@H]2C(=O)N3[C@@H]2SC(C)(C)[C@H]3C(=O)O)c2ccccc2)C(=O)C1=O,inactive,inactive,inactive,inactive,inactive,inactive,inactive,inactive,inactive,inactive,–,–,–,–,–
CC(C)(C)C(=O)CCc1ccc(Cl)cc1,inactive,inactive,inactive,inactive,inactive,inactive,inactive,–,–,inactive,–,–,–,–,–
CCCC(=O)CC,inactive,inactive,inactive,inactive,inactive,inactive,inactive,–,inactive,–,–,–,–,–,–
N=C(N)N1CCc2ccccc2C1,inactive,inactive,inactive,inactive,–,–,–,–,–,–,-11.9% [at 5.95 µM],0.134% [at 5.95 µM],-8.74% [at 8.36 µM],14.1% [at 5.95 µM],-0.5% [at 5.95 µM]
CCC(=O)OCCOc1ccccc1,inactive,inactive,inactive,inactive,inactive,inactive,–,inactive,inactive,inactive,–,–,–,–,–
Cc1ccc(Br)cc1,inactive,inactive,inactive,inactive,inactive,inactive,inactive,–,inactive,inactive,–,–,–,–,–
CCCCC(CC)CCC(CC(C)C)OS(=O)(=O)O (stereo unspecified),inactive,inactive,inactive,inactive,inactive,inactive,–,inactive,inactive,inactive,–,–,–,–,–
C=C(C)C(=O)OCCOC1CC2CC1C1C=CCC21 (stereo unspecified),inactive,inactive,inactive,inactive,inactive,inactive,inactive,–,inactive,inactive,–,–,–,–,–
CCCc1ccc(O)c(OC)c1,inactive,inactive,inactive,inactive,inactive,inactive,inactive,–,inactive,inactive,–,–,–,–,–
CC(C)(Sc1cc(C(C)(C)C)c(O)c(C(C)(C)C)c1)Sc1cc(C(C)(C)C)c(O)c(C(C)(C)C)c1,inactive,inactive,inactive,inactive,inactive,inactive,inactive,inactive,inactive,inactive,–,–,–,–,–
CCCCCCC(O)CO (stereo unspecified),inactive,inactive,inactive,inactive,inactive,inactive,–,inactive,inactive,–,–,–,–,–,–
C/C=C/C(=O)CCCC,inactive,inactive,inactive,inactive,inactive,inactive,–,inactive,inactive,–,–,–,–,–,–
CCCCCCCCC1CO1 (stereo unspecified),inactive,inactive,inactive,inactive,inactive,inactive,inactive,–,inactive,inactive,–,–,–,–,–
COc1cc2nc(N3CCN(C(=O)C4CCCO4)CC3)nc(N)c2cc1OC (stereo unspecified),inactive,inactive,inactive,inactive,inactive,inactive,inactive,inactive,inactive,inactive,–,–,–,–,–
COC(=O)N/N=C/c1c[n+]([O-])c2ccccc2[n+]1[O-],inactive,inactive,inactive,inactive,inactive,inactive,–,inactive,inactive,inactive,–,–,–,–,–
CC(=O)Oc1ccc(C(C)=O)cc1,inactive,inactive,inactive,inactive,inactive,inactive,inactive,inactive,inactive,inactive,–,–,–,–,–
C=CC(C)(CCC=C(C)C)OC(=O)C(C)C (stereo unspecified),inactive,inactive,inactive,inactive,inactive,inactive,inactive,–,inactive,inactive,–,–,–,–,–
CCCC[O][Al]([O]CCCC)[O]CCCC,inactive,inactive,inactive,inactive,inactive,inactive,inactive,–,inactive,inactive,–,–,–,–,–
CC(C)OC(=O)C(C(=O)OC(C)C)=C1SC=CS1,inactive,inactive,inactive,inactive,inactive,inactive,–,inactive,inactive,–,–,–,–,–,–
OCCC(F)(F)C(F)(F)C(F)(F)C(F)(F)C(F)(F)C(F)(F)F,inactive,inactive,inactive,inactive,inactive,inactive,inactive,inactive,inactive,inactive,–,–,–,–,–
O=C1c2ccccc2C(=O)N1CO,inactive,inactive,inactive,inactive,inactive,inactive,inactive,–,inactive,inactive,–,–,–,–,–
C[C@@H](CN1CC(=O)NC(=O)C1)N1CC(=O)NC(=O)C1,inactive,inactive,inactive,inactive,inactive,inactive,–,inactive,inactive,–,–,–,–,–,–
Cc1nc2ccc(Cl)cc2[nH]1,inactive,30.6 µM (active),inactive,inactive,inactive,inactive,inactive,–,inactive,inactive,–,–,–,–,–
CCCCCCCCCCCC(C)=O,inactive,inactive,inactive,inactive,inactive,inactive,inactive,inactive,inactive,inactive,–,–,–,–,–
C[Si](C)(C)O[Si](O)(O)O,inactive,inactive,inactive,inactive,–,inactive,inactive,inactive,inactive,–,–,–,–,–,–
CCCC(C)C(O)CC (stereo unspecified),inactive,inactive,inactive,inactive,–,inactive,inactive,–,–,–,–,–,–,–,–
CNC(C)=O,inactive,inactive,inactive,inactive,–,inactive,inactive,inactive,inactive,inactive,–,–,–,–,–
O=C(OOC(=O)c1ccccc1)c1ccccc1,inactive,inactive,inactive,inactive,–,inactive,inactive,inactive,inactive,inactive,–,–,–,–,–

SMILES,outcome [1],Potency [2],outcome [3],outcome [4],outcome [5],outcome [6],Potency [7],outcome [8],Potency [9],outcome [10],"ratio activity, negative = inhibition [5]","activity change, negative = cytotoxicity [6]",activation [7],"activity change, negative = cytotoxicity [9]",activation [10]
CCO/C=C1\N=C(c2ccccc2)OC1=O,inactive,inactive,inactive,inactive,–,inactive,inactive,inactive,inactive,inactive,–,–,–,–,–
CC(=O)SCC(CC(=O)c1ccc(C)cc1)C(=O)O (stereo unspecified),inactive,inactive,inactive,inactive,–,inactive,inactive,inactive,inactive,inactive,–,–,–,–,–
CC1(C)S[C@@H]2[C@H](NC(=O)Cc3ccccc3)C(=O)N2[C@H]1C(=O)O (tested in a mixture with another compound),inactive,inactive,inactive,inactive,–,inactive,inactive,inactive,inactive,inactive,–,–,–,–,–
Cc1ccccc1C#N,inactive,inactive,inactive,inactive,inactive,inactive,–,–,inactive,inactive,–,–,–,–,–
O=P(O)(O)C(O)(Cc1cccnc1)P(=O)(O)O,inactive,inactive,inactive,inactive,–,inactive,inactive,inactive,inactive,inactive,–,–,–,–,–
N#Cc1ccccc1C#N,inactive,inactive,inactive,inactive,–,inactive,inactive,inactive,inactive,inactive,–,–,–,–,–
CN1C(CCl)Nc2cc(Cl)c(S(N)(=O)=O)cc2S1(=O)=O (stereo unspecified),inactive,inactive,inactive,inactive,–,inactive,26.6 µM (active),inactive,inactive,inactive,–,–,–,–,–
CC(C)=CCC/C(C)=C\C#N,inactive,inactive,inactive,inactive,–,inactive,inactive,inactive,inactive,inactive,–,–,–,–,–
CCCCCCCCCCCCCCCC/C=C/C1CC(=O)OC1=O (stereo unspecified),inactive,inactive,inactive,inactive,–,inactive,inactive,inactive,inactive,inactive,–,–,–,–,–
NC(=O)CC[C@@H](N)C(=O)O,inactive,inactive,inactive,inactive,inactive,inactive,–,–,inactive,inactive,–,–,–,–,–
C=CCCCCCCCCCCCCCC,inactive,inactive,inactive,inactive,inactive,inactive,–,inactive,inactive,inactive,–,–,–,–,–
COc1cc(NS(=O)(=O)c2ccc(N)cc2)ncn1,inactive,inactive,inactive,inactive,–,inactive,inactive,inactive,inactive,inactive,–,–,–,–,–
O=CN1CCCCC1,inactive,inactive,inactive,inactive,–,inactive,inactive,inactive,inactive,inactive,–,–,–,–,–
C=C(C)C(=O)OCCCC,inactive,inactive,inactive,inactive,–,inactive,inactive,inactive,inactive,inactive,–,–,–,–,–
O=C(O)/C=C(\CC(=O)O)C(=O)O,inactive,inactive,inactive,inactive,–,inactive,inactive,inactive,inactive,inactive,–,–,–,–,–
CCCCCC(CC)OC(=O)CCCOc1ccc(Cl)cc1Cl (stereo unspecified),inactive,inactive,inactive,inactive,–,inactive,inactive,inactive,inactive,–,–,–,–,–,–
CC(=O)Nc1ccc(S(=O)(=O)Nc2cc(C)on2)cc1,inactive,inactive,inactive,inactive,–,inactive,inactive,inactive,inactive,inactive,–,–,–,–,–
COc1ccc(Cl)cc1C,inactive,inactive,inactive,inactive,–,inactive,inactive,inactive,inactive,–,–,–,–,–,–
Cc1cc(C)c(C)c(C)c1,inactive,inactive,inactive,inactive,–,inactive,inactive,inactive,inactive,–,–,–,–,–,–
CC(=O)c1c(C)cc(C(C)(C)C)cc1C,inactive,inactive,inactive,inactive,inactive,inactive,–,inactive,inactive,inactive,–,–,–,–,–
Cc1ccc(NC(N)=O)cc1,inactive,inactive,inactive,inactive,–,inactive,inactive,inactive,inactive,inactive,–,–,–,–,–
O=Cc1ccc(C(=O)O)cc1,inactive,inactive,inactive,inactive,inactive,–,–,inactive,inactive,–,–,–,–,–,–
Cc1ccccc1OCC(=O)O,inactive,inactive,inactive,inactive,–,inactive,inactive,inactive,inactive,inactive,–,–,–,–,–
COCCCOc1cc(C[C@@H](C[C@H](N)[C@@H](O)C[C@H](C(=O)NCC(C)(C)C(N)=O)C(C)C)C(C)C)ccc1OC,inactive,inactive,inactive,inactive,–,inactive,inactive,inactive,inactive,–,–,–,–,–,–
CC(=O)OC/C=C(/C)CCC=C(C)C,inactive,inactive,inactive,inactive,–,inactive,inactive,inactive,inactive,–,–,–,–,–,–
C=CCn1cc[n+](C)c1,inactive,inactive,inactive,inactive,–,inactive,inactive,inactive,inactive,–,–,–,–,–,–
NCC1CCC(C(=O)Oc2ccc(CCC(=O)O)cc2)CC1 (stereo unspecified),inactive,inactive,inactive,inactive,–,inactive,inactive,inactive,inactive,inactive,–,–,–,–,–
